According to PubChem BioAssay AID1159580 (chemical genetic matrix, 2015):
The whole screen tested about 5,500 compounds, of which about 2,000 (36%) were called active. About 18% were inconclusive and are not listed. Rule as the data show it: active = normalized growth mostly below about 0.91 (no sharp cut-off); inconclusive = no clear call, values can overlap the other calls; inactive = mostly above about 0.92. This is one part of the list.

Assay: chemical genetic growth profiling, strain panel (AID 1159580);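 also: tested at 20 µM; growth read once vehicle control cultures reached saturation at 30 °C; 1 = growth at the plate median or of vehicle wells; lower values mean less growth of the strain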
Details: growth OD

Measured: normalized growth

N[C@@H](C(=O)O)[C@@H](O)[C@H](O)[C@H](O)CO
inactive: S. cerevisiae deletion strains, locus YJR066W, strain TOR1, stronger effect = lower value 0.985 | S. cerevisiae deletion strains, locus YJR075W, strain HOC1, stronger effect = lower value 1.02 | S. cerevisiae deletion strains, locus YKL009W, strain mrt4, stronger effect = lower value 1 | S. cerevisiae deletion strains, locus YKL068W, stronger effect = lower value 1.01 | S. cerevisiae deletion strains, locus YKL085W, strain MDH1 (second series), stronger effect = lower value 1.02 | S. cerevisiae deletion strains, locus YKL085W, strain MDH1, stronger effect = lower value 1.02 | S. cerevisiae deletion strains, locus YKL160W, strain elf1, stronger effect = lower value 1.03 | S. cerevisiae deletion strains, locus YKL190W, strain CNB1, stronger effect = lower value 1.01 | S. cerevisiae deletion strains, locus YKR001C, strain vps1, stronger effect = lower value 1.04 | S. cerevisiae deletion strains, locus YKR026C, strain gcn3, stronger effect = lower value 1.04 | S. cerevisiae deletion strains, locus YKR091W, strain srl3, stronger effect = lower value 1.02 | S. cerevisiae deletion strains, locus YLL001W, strain dnm1, stronger effect = lower value 1.03 | S. cerevisiae deletion strains, locus YLL026W, stronger effect = lower value 1.03 | S. cerevisiae deletion strains, locus YLL041C, strain sdh2, stronger effect = lower value 1.02 | S. cerevisiae deletion strains, locus YLR027C, strain aat2, stronger effect = lower value 1.02 | S. cerevisiae deletion strains, locus YLR039C, strain RIC1, stronger effect = lower value 1.1 | S. cerevisiae deletion strains, locus YLR058C, strain SHM2, stronger effect = lower value 1.01 | S. cerevisiae deletion strains, locus YLR102C, strain apc9, stronger effect = lower value 1.01 | S. cerevisiae deletion strains, locus YLR113W, strain HOG1, stronger effect = lower value 1.07 | S. cerevisiae deletion strains, locus YLR221C, strain rsa3, stronger effect = lower value 1.03 | S. cerevisiae deletion strains, locus YLR258W, strain gsy2, stronger effect = lower value 1.01 | S. cerevisiae deletion strains, locus YLR262C, strain YPT6 (second series), stronger effect = lower value 1.06 | S. cerevisiae deletion strains, locus YLR262C, strain YPT6, stronger effect = lower value 1.14 | S. cerevisiae deletion strains, locus YLR268W, strain sec22, stronger effect = lower value 1.04 | S. cerevisiae deletion strains, locus YLR320W, strain mms22, stronger effect = lower value 1.03 | S. cerevisiae deletion strains, locus YLR330W, strain CHS5, stronger effect = lower value 1.01 | S. cerevisiae deletion strains, locus YLR342W, strain FKS1 (second series), stronger effect = lower value 1.01 | S. cerevisiae deletion strains, locus YLR342W, strain FKS1, stronger effect = lower value 1.03 | S. cerevisiae deletion strains, locus YLR357W, strain rsc2, stronger effect = lower value 1.04 | S. cerevisiae deletion strains, locus YLR370C, strain arc18, stronger effect = lower value 1.02 | S. cerevisiae deletion strains, locus YLR371W, strain rom2, stronger effect = lower value 1.02 | S. cerevisiae deletion strains, locus YLR384C, strain iki3, stronger effect = lower value 1.02 | S. cerevisiae deletion strains, locus YLR418C, strain cdc73, stronger effect = lower value 1.01 | S. cerevisiae deletion strains, locus YML016C, strain PPZ1, stronger effect = lower value 1.01 | S. cerevisiae deletion strains, locus YML032C, strain rad52, stronger effect = lower value 0.989 | S. cerevisiae deletion strains, locus YML120C, strain ndi1, stronger effect = lower value 1.03 | S. cerevisiae deletion strains, locus YML124C, strain tub3, stronger effect = lower value 1.02 | S. cerevisiae deletion strains, locus YMR058W, strain fet3, stronger effect = lower value 1.03 | S. cerevisiae deletion strains, locus YMR078C, strain ctf18, stronger effect = lower value 1.03 | S. cerevisiae deletion strains, locus YMR125W, strain sto1, stronger effect = lower value 1.02 | S. cerevisiae deletion strains, locus YMR129W, stronger effect = lower value 1.03 | S. cerevisiae deletion strains, locus YMR205C, strain PFK2, stronger effect = lower value 1.03 | S. cerevisiae deletion strains, locus YMR223W, strain ubp8, stronger effect = lower value 1.01 | S. cerevisiae deletion strains, locus YMR231W, strain pep5, stronger effect = lower value 1 | S. cerevisiae deletion strains, locus YMR307W, strain GAS1, stronger effect = lower value 0.992 | S. cerevisiae deletion strains, locus YNL067W, strain RPL9B, stronger effect = lower value 1.01 | S. cerevisiae deletion strains, locus YNL071W, strain lat1, stronger effect = lower value 1.03 | S. cerevisiae deletion strains, locus YNL153C, strain GIM3, stronger effect = lower value 1.01 | S. cerevisiae deletion strains, locus YNL183C, strain NPR1, stronger effect = lower value 0.989 | S. cerevisiae deletion strains, locus YNL209W, strain ssb2, stronger effect = lower value 1.02 | S. cerevisiae deletion strains, locus YNL233W, strain BNI4, stronger effect = lower value 1.02 | S. cerevisiae deletion strains, locus YNL248C, strain rpa49, stronger effect = lower value 1.04 | S. cerevisiae deletion strains, locus YNL250W, strain rad50, stronger effect = lower value 1.03 | S. cerevisiae deletion strains, locus YNL271C, strain bni1, stronger effect = lower value 1.03 | S. cerevisiae deletion strains, locus YNL298W, strain CLA4, stronger effect = lower value 1.02 | S. cerevisiae deletion strains, locus YNL307C, strain MCK1, stronger effect = lower value 1.02 | S. cerevisiae deletion strains, locus YNL322C, strain KRE1 (second series), stronger effect = lower value 1.03 | S. cerevisiae deletion strains, locus YNR049C, strain mso1, stronger effect = lower value 1.04 | S. cerevisiae deletion strains, locus YNR052C, strain pop2, stronger effect = lower value 1.01 | S. cerevisiae deletion strains, locus YOL006C, strain TOP1, stronger effect = lower value 1.06 | S. cerevisiae deletion strains, locus YOL012C, strain htz1 0.92 | S. cerevisiae deletion strains, locus YOL147C, strain pex11, stronger effect = lower value 1.01 | S. cerevisiae deletion strains, locus YOR001W, strain rrp6, stronger effect = lower value 1.05 | S. cerevisiae deletion strains, locus YOR061W, strain CKA2, stronger effect = lower value 1.02 | S. cerevisiae deletion strains, locus YOR069W, strain VPS5, stronger effect = lower value 1.01 | S. cerevisiae deletion strains, locus YOR070C, strain gyp1, stronger effect = lower value 1.02 | S. cerevisiae deletion strains, locus YOR080W, strain dia2, stronger effect = lower value 1.04 | S. cerevisiae deletion strains, locus YOR083W, strain WHI5, stronger effect = lower value 1.02 | S. cerevisiae deletion strains, locus YOR106W, strain vam3, stronger effect = lower value 1.07 | S. cerevisiae deletion strains, locus YOR136W, strain idh2, stronger effect = lower value 1.02 | S. cerevisiae deletion strains, locus YOR144C, strain elg1, stronger effect = lower value 1.01 | S. cerevisiae deletion strains, locus YOR184W, strain ser1, stronger effect = lower value 1.03 | S. cerevisiae deletion strains, locus YOR231W, strain MKK1, stronger effect = lower value 1.08 | S. cerevisiae deletion strains, locus YOR265W, strain rbl2, stronger effect = lower value 1.02 | S. cerevisiae deletion strains, locus YOR270C, strain vph1, stronger effect = lower value 1.12 | S. cerevisiae deletion strains, locus YOR290C, strain snf2, stronger effect = lower value 1.02 | S. cerevisiae deletion strains, locus YOR316C, strain cot1, stronger effect = lower value 1.02 | S. cerevisiae deletion strains, locus YPL051W, strain arl3, stronger effect = lower value 1.02 | S. cerevisiae deletion strains, locus YPL055C, strain LGE1, stronger effect = lower value 1.02 | S. cerevisiae deletion strains, locus YPL078C, strain atp4, stronger effect = lower value 1.01 | S. cerevisiae deletion strains, locus YPL106C, strain sse1, stronger effect = lower value 1.01 | S. cerevisiae deletion strains, locus YPL240C, strain hsp82, stronger effect = lower value 1.02 | S. cerevisiae deletion strains, locus YPL256C, strain CLN2, stronger effect = lower value 1.03 | S. cerevisiae deletion strains, locus YPR119W, strain clb2, stronger effect = lower value 1.02 | S. cerevisiae deletion strains, locus YPR141C, strain kar3, stronger effect = lower value 1.02 | S. cerevisiae deletion strains, locus YPR163C, strain tif3, stronger effect = lower value 1.03 | S. cerevisiae deletion strains, locus YPR167C, strain met16, stronger effect = lower value 1.02 | S. cerevisiae deletion strains, strain wtn01, stronger effect = lower value 1.05 | S. cerevisiae strains, strain wild type, stronger effect = lower value 1.01
